Assay outcomes: PubChem BioAssay, National Center for Advancing Translational Sciences (NCATS)
Only some compounds are listed: those with a hit (about 0.34% of all), similar ones and a draw of the others.
IMPase Li cell: membrane-permeable IMPase blocker, potentiated with lithium. CHO-M1 cells, IP1 TR-FRET (IP-One), carbachol + lithium. Potency, µM (highest dose often 59.4 µM), for inactives: top-dose activity, negative = IMPase inhibition, most hits filed as inhibitors. 0.35% of 210,000 active;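 also: IP1 builds up when IMPase is blocked and the TR-FRET signal falls; potency is read from the fitted curve at half-maximal effect; plate controls were basal vehicle for no effect and high inhibitor control for full effect; nearly all actives have a fitted effect of over 50% in size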
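CHO-M1, 2000 cells/well, 16–30 h culture; cpd + low Li+, 30 min 37C; lysis with d2-IP1/Eu-anti-IP1 Ab, 10 min RT; TR-FRET 665/620 ratio and 620 channel; AC50 via Hill.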
TCR activator: activates T cell receptor signaling; primary human leukocytes, anti-CD3, IL-2 HTRF, 48 h; Potency, µM (doses to about 9.22 µM), for inactives: top-dose activation of IL-2 secretion, most hits filed as activators; 330,000 tested, under 10 active; also: % of control where 0% means no effect
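Primary human leukocytes were stimulated with a-CD3 beads plus compounds for 48 hr without co-stimulation; secreted IL-2 was quantified by HTRF using a-IL-2-K (europium cryptate) and a-IL-2-d2, excited at 320nm with acceptor emission read at 665nm.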
LMNA splice mod: LMNA splicing modulation. HeLa LMNA splicing GFP/RFP minigene ratio, 48 h. Potency, µM (series often up to 46.1 µM), for inactives: at the highest dose ratio change, negative = inhibition, most hits filed as inhibitors. 0.01% of 200,000 active. AID 1487; active = well fitted inhibition curve with a large enough effect in the signal ratio, with a control signal flat, not every such curve was filed as active; inconclusive = small, poorly fitted or top-dose-only effect, or effect the other way, or a change in a side signal; the % refers to the signal ratio; also: potency is read from the fitted curve at half-maximal effect; % is scaled to controls: 0 for no effect and ±100 for the full control effect
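S3 HeLa cells stably expressing lamin A-EGFP splicing minigene plus DsRed2, 600 cells/well, 48 h compound exposure at 37C. Laser-scanning cytometry; analysed as GFP (500-530 nm)/RFP (575-640 nm) total intensity ratio; 0.5% DMSO vehicle.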
KinaseGlo FLuc: blocks Kinase-Glo luciferase, a counter-screen artifact; Q27757; Kinase-Glo luciferase, ATP luminescence, 8 min; Potency, µM (top dose mostly 38.3 µM), inactives show at the highest dose activity change, negative = inhibition, hits mostly inhibitors; 0.28% of 200,000 active; also: potency is read from the fitted curve at half-maximal effect; % is scaled to controls: 0 for no effect and ±100 for the full control effect; nearly all actives have a fitted effect of over 60% in size
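Light output from Kinase-Glo luciferase with luciferin and 10 uM ATP in 50 mM imidazole pH 7.2, KCl, MgCl2, Tween 20, BSA; compound pin-delivered, 8-min ambient incubation, then luminescence read.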
* hit, by the source's call; u = inconclusive; x = not tested or not shown; [ ] = dose if it differs, or a comment. Unless noted, calls follow the shape of the dose curve; as a rule, active = well fitted curve in the direction sought with a large enough effect; inconclusive = small, poorly fitted or top-dose-only effect, or another doubt; inactive = no such curve, though single readings can be large; an effect the other way counts as inactive or inconclusive.

SMILES | IMPase Li cell | TCR activator | LMNA splice mod | KinaseGlo FLuc
Cc1ccc(C2=NC(=O)/C(=C/c3cc(O)c(O)c(Br)c3)S2)cc1 | 80% | 0% | x | 10µM*
COc1ccc(C(=O)CSc2nc(N)nc(SC)c2C#N)cc1 | 6.3µM* | 7% | -1% | 1%
COc1cccc(-c2cn3nc(C)c(C)nc3n2)c1 | -8%[38.3 µM] | 2% | 6% | 11µM*
COc1ccccc1/C(C)=N/NC(=S)NCc1ccccc1 | 4% | -1% | u | 0%
CC(C)C(OC(=O)c1cccs1)C(=O)NCc1cccs1 (stereo not drawn) | 25µM* | -5% | -1% | 0%
Cc1n[nH]c(=S)c2nn(-c3cccc(Cl)c3)c(C)c12 | u | x | -1% | 6%
CCCCc1nc2sc3c(SCCN(C)C)ncnc3c2c2c1CCC2 | x | -7% | x | x
COc1ccccc1-c1nnc(SCC(=O)Nc2ccc(S(N)(=O)=O)cc2)n1N | x | 1% | x | x
O=C1C(=Cc2cccs2)C(=O)c2ccccc21 | 10% | 4%[46.1 µM] | 1% | u
CC1(C)CC(NC(=O)c2ccc(Cl)c(S(=O)(=O)N(Cc3ccccc3)c3ccccc3)c2)CC(C)(C)N1 | x | 3% | x | x
Cc1ccc(-c2csc3nnc(SCC(=O)Nc4nsc(-c5ccccc5)n4)n23)cc1 | -6%[38.3 µM] | x | u | 7%
CC(=O)N1CCCc2cc(S(=O)(=O)NCc3ccccc3Cl)ccc21 | x | x | 4%[46 µM] | x
C=CCn1c(-c2cccc(Cl)c2)n[nH]c1=S | 8.9µM* | -1% | 3% | 2%
Cc1ccc(-c2cn3cccnc3n2)cc1 | 10µM* | -2% | 3%[46 µM] | u
Nc1cccc(-c2nc3ccc(N)cc3s2)c1 | u | -15% | -7% | 13µM*
COc1ccccc1CNC(=O)C1CCCN(c2nn3cc(-c4ccc(F)cc4)nc3s2)C1 (stereo not drawn) | x | x | 7%[46 µM] | x
CN(C)c1ncc2nc(-c3ccc(F)cc3)c(=O)n(-c3ccccc3)c2n1 | -30% | x | 9% | x
COc1ccc2c(c1)sc1nc(-c3ccccc3)cn12 | -2%[38.3 µM] | -26% | u | 10µM*
CCOC(=O)N1CCC(N2CCCC(CO)(Cc3cccc(Cl)c3)C2)CC1 (stereo not drawn) | 19% | -1% | x | 0%
Cn1c(N=Nc2ccc(N3CCOCC3)cc2)[n+](C)c2ccccc21 | 125% | 5% | 1%[46 µM] | 13µM*
O=C(O)c1ccc(CNc2ccccc2C(=O)O)cc1 | 10µM* | 3% | 1% | 2%
O=C1C(=O)N(CCOCCO)C(c2ccccn2)/C1=C(\O)c1ccccc1 (stereo not drawn) | x | 0% | 2% | x
Cc1n[nH]c(C)c1N1C(=O)c2cccc3cc(Br)cc(c23)C1=O | -17%[38.3 µM] | -2% | -7% | 23%
COc1ccc(-c2nc3cnc(OCc4ccccc4)nc3n(CCC#N)c2=O)cc1 | 22µM* | x | u | x
Cc1ccc2oc3nc(C)c(C(=O)O)cc3c(=O)c2c1 | -9%[38.3 µM] | -7% | -1% | 4.5µM*
SMILES | IMPase Li cell | TCR activator | LMNA splice mod | KinaseGlo FLuc
Cc1nc2ccccc2c2oc(C(=O)N3CCc4ccccc43)cc12 | 8% | x | x | x
COC(=O)c1sc(NC(=O)c2c(OC)cccc2OC)c(C#N)c1C | 11µM* | 5% | x | -3%
Cc1ccc(C(=O)Nc2cc3ccccc3oc2=O)cc1 | -7% | x | u | 8.9µM*
Oc1ccc(/C=C/c2ccc3ccccc3n2)cc1 | -10% | -9% | 13µM* | u
CCCCc1nc2c(c3c1C[C@H](C)OC3)CN(S(=O)(=O)c1ccc(NC(C)=O)cc1)CC2 | 7% | x | u | -8%[7.66 µM]
O=C(O)CSc1ccc2ccccc2n1 | 7.1µM* | -9% | -6% | -1%
CC(=O)Nc1ccc(S(=O)(=O)NC2=C(N3CCN(c4ccc(F)cc4)CC3)C(=O)c3ccccc3C2=O)cc1 | 54%[38.3 µM] | 0% | 11µM* | -18%
Cc1ccsc1CN(C)C(=O)CN1C(=O)NC(c2ccccc2)(c2ccccc2)C1=O | x | -2% | x | x
Cc1ccc(C2CC(c3ccco3)n3ncnc3N2)cc1 (stereo not drawn) | -2%[38.3 µM] | 9% | 5% | 2%
CC(CNC(=O)c1ccc2nc(CCc3ccccc3)oc2c1)c1ccccc1 (stereo not drawn) | x | x | -7%[46 µM] | x
